Hsp70 activator: Hsp70 transcriptional activation, primary screen | HeLa Hsp70 promoter luciferase reporter, luminescence; scaled: vehicle 0, proteasome-inhibitor control 100% | activation, % at 10 µM | actives 0.04% (n = 200,000);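 active = activation above the mean across all tested compounds plus 3 SD, cutoff set per campaign, cut at about 5.5% in these data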;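 also: 100% = MG132 at 30 µM as the positive control and 0% = DMSO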
L929 necroptosis: L929 zVAD cell death inhibition | actives 0.38% (n = 220,000) | viability rescue, % at 10 µM | L929 zVAD necroptosis rescue, ATP luminescence, 24 h; with zVAD 60 µM;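 active = activation, scaled between plate controls, above about 75%, limit read from the data; inactive = activation under that limit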;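 also: 0% = zVAD with DMSO and 100% = DMSO alone without zVAD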
HSF-1 act: increases HSF-1 driven luciferase reporter signal. NIH3T3-HGL HSF-1 luciferase reporter, MG132, 8 h; 100% = twice DMSO control signal. AID 504408. actives 1.7% (n = 300,000). activation, % at 9 µM;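 active = mean replicate activation of at least 50% with a set share of replicates each reaching 50%; inconclusive = only one of those two conditions met; inactive = mean below 50% and too few replicates reaching it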;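 also: 0% = median of the neutral control wells and 100% = twice that signal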
TNF death inh: blocks TNF-alpha induced death of Jurkat FADD-/- cells; Jurkat FADD-/- TNF necroptosis rescue, ATP luminescence, 24 h; 0 = TNF only, 100 = no-TNF cells; activation (protection from cell death), % at 10 µM; actives 0.068% (n = 220,000);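 active = activation, meaning protection from cell death, of at least 50% relative to plate controls; inactive = activation below 50%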;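 also: necroptosis triggered by 40 ng/mL TNF-alpha added together with compound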
Starred values were filed as active, the others as inactive; u = inconclusive; x = not tested or not shown. Only some compounds are listed: those with a hit (about 1.9% of all), similar ones and a draw of the others.

SMILES	Hsp70 activator	L929 necroptosis	HSF-1 act	TNF death inh
O=C(COc1ccc(Br)cc1)N1CCN(Cc2ccc3c(c2)OCO3)CC1	x	x	-5	x
O=C1NC(=O)N(Cc2ccc(F)cc2)C(=O)/C1=C\C=C\c1ccco1	x	-1	82*	-25
CC1CN=C(Nc2ccccc2)S1 (stereo not drawn)	0	0	52*	4
CN1CCc2cc(O)cc3c2[C@H]1Cc1ccc(O)c(O)c1-3	x	x	78*	x
COc1ccc(CCNCc2ccncc2)cc1OC	0	0	0	1
CCN1C[C@]2(OC(=O)c3ccccc3NC(C)=O)CCC(OC)C34C5C[C@H]6C(OC)[C@]5(O)[C@](O)(C[C@@H]6OC)C(C[C@@H]32)[C@H]14 (stereo partly drawn)	x	x	-18	x
CN(C)C(=O)Oc1ccc2c(c1)O/C(=C\c1cccc(Cl)c1)C2=O	x	x	35	x
CCOc1cccc(C2NCc3ccccc3-n3cccc32)c1O (stereo not drawn)	0	0	93*	0
CN1C(C(=O)N2CCC3(CC2)OCCO3)=CC(c2ccc(F)cc2)=NS1(=O)=O	x	x	-11	x
COCCNC(=O)c1c(N)n(Cc2ccco2)c2nc3ccccc3nc12	0	0	u	-1
NCCCCCC(=O)OC1N=C(c2ccccc2Cl)c2cc(Br)ccc2NC1=O (stereo not drawn)	0	1	-1	-6
COc1ccc(OC)c(N=Cc2c(O)n(Cc3ccccc3)c(=S)[nH]c2=O)c1	x	1	4	1
O=c1cccc2n1CC1CC2CN(c2nc(N3CCCCC3)nc(N3CCCCC3)n2)C1 (stereo not drawn)	0	1	58*	2
O=C(O)C1C2CCC(O2)C1C(=O)Nc1ccc(F)c(F)c1 (stereo not drawn)	x	x	-2	x
CN(C)C(=O)Oc1ccc2c(c1)O/C(=C\c1ccc(Cl)cc1)C2=O	x	x	57*	x
COC[C@]12CN(C)C3C4[C@H](OC)[C@H]1C3([C@@H](OC)C[C@H]2O)[C@@H]1C[C@@]2(O)[C@H](OC(=O)c3ccccc3)[C@@H]1[C@]4(OC(C)=O)[C@@H](O)[C@@H]2OC	x	x	6	x
COc1ccc(-n2c(O)c(C(C)=NCCc3c[nH]c4ccccc34)c(=O)[nH]c2=O)cc1	x	0	10	-4
COc1ccc(N=Nc2c(O)[nH]c(=S)[nH]c2=O)cc1	0	1	9	-3
CN1C(=O)C(=Cc2sc(=O)n(-c3ccccc3)c2N2CCCCC2)C(=O)N(C)C1=O	x	-1	67*	-16
COc1ccc(O)c(CN2CCCC(C(=O)c3sccc3C)C2)c1 (stereo not drawn)	0	12	16	2
C=CCN1C(=O)NC(=O)/C(=C/c2ccc(N(C)C)c(Br)c2)C1=O	0	0	-10	-2
COc1ccc2ccc(O)c(CN3CC=C(c4ccccc4)CC3)c2c1	0	2	201*	-10
CCCCn1c(C)c(C(=O)OCC)c2c(CN3CCOCC3)c(O)ccc21	0	-1	72*	4
C=CCn1c(O)c(C(C)=O)c(=O)[nH]c1=O (tested in a mixture with another compound)	x	0	-3	0
Cc1oc(-c2ccccc2Cl)nc1CN1C(=O)CN=C(c2ccccc2)c2ccccc21	0	x	95*	-1
SMILES	Hsp70 activator	L929 necroptosis	HSF-1 act	TNF death inh
COc1cc(OC)cc(C(=O)NC(=S)N2C[C@H]3C[C@H](C2)c2cccc(=O)n2C3)c1	x	x	-9	x
CC/C(=N\Nc1ccccc1)c1c(O)n(-c2ccc(OC)cc2)c(=O)[nH]c1=O	x	0	x	0
COc1ccc(CCNCc2ccc(Br)cc2)cc1OC	x	x	51*	x
Cc1cc(C(=O)N=Nc2c(O)n(C)c3ccccc23)c(C)o1	0	0	80*	-2
COC(=O)C1=C(C(=O)OC)C2OC1c1cc3ccccc3cc12	x	x	59*	x
O=C(c1ccc(Cl)cc1)C1CCCN(Cc2ccc3ncccc3c2)C1 (stereo not drawn)	0	-1	24	-3
CC(C)(C)NC(=O)NC(=O)CN1CC=C(c2ccccc2)CC1	0	24	61*	2
CC1CN=C(Nc2ccc(N(C)C)cc2)S1 (stereo not drawn)	1	1	33	0
O=c1cccc2n1CC1CC2CN(Cc2c(Cl)cccc2Cl)C1 (stereo not drawn)	0	0	41	1
O=[N+]([O-])c1cccc(CN2CCN(Cc3ccc(Br)cc3)CC2)c1	0	2	3	-5
Cc1ccccc1-n1c(O)c(C=Nc2ccc(N(C)C)cc2)c(=O)[nH]c1=O	0	1	64*	-4
CCCCCc1nc2c(c(=O)c3ccccc3n2C)c(=O)n1C1CCCCCC1	0	0	1	-2
COc1ccc(N=Cc2c(O)n(Cc3ccccc3)c(=S)[nH]c2=O)c(OC)c1	x	0	117*	-12
COc1cccc(OCc2cc(C(=O)N3C[C@H]4C[C@@H](C3)c3cccc(=O)n3C4)no2)c1	x	x	73*	x
O=C1NC2C(O)C(O)C(O)C(O)C2c2cc3c(c(O)c21)OCO3 (stereo not drawn)	x	x	89*	x
CC(=O)c1ccccc1NC(=O)C1C2CCC(O2)C1C(=O)O (stereo not drawn)	0	0	68*	-1
C=CCn1c(O)c(C(CC)=Nc2ccc3c(c2)CCC3)c(=O)[nH]c1=O	x	0	74*	-3
Cc1ccsc1C(=O)C1CCCN(Cc2ccccc2O)C1 (stereo not drawn)	0	0	58*	4
O=c1[nH]c(=S)[nH]c(O)c1N=Nc1ccc2c(c1)OCCO2	x	-1	73*	-18
Cc1cccc(N=Cc2c(O)n(-c3ccccc3C)c(=O)[nH]c2=O)c1	0	0	x	-1
c1ccc(C2CC3CC4(CCCC4)N2O3)cc1 (stereo not drawn)	0	30	14	94*
COc1cc(OC)c(C=O)c(OC(=O)N(C)C)c1	0	0	-11	-2
Cc1ccc(-c2nn(Cc3ccccc3)cc2C=O)cc1	0	2	53*	2
C=CCNC(=O)c1c(N)n(Cc2ccco2)c2nc3ccccc3nc12	0	0	134*	-2
C=CCn1c(O)c(C(C)=Nc2ccc3c(c2)CCC3)c(=O)[nH]c1=O	x	0	21	-1
SMILES	Hsp70 activator	L929 necroptosis	HSF-1 act	TNF death inh
Cc1ccc(-c2nn(Cc3ccccc3)cc2C=O)cc1C	0	1	70*	3
O=C(c1ccc2c3c(cccc13)CC2)C1CCCN(CC2CC2)C1 (stereo not drawn)	0	13	-6	8
COc1cccc(N=Nc2c(O)[nH]c(=S)[nH]c2=O)c1	x	1	103*	-8
CCNc1nc(NC(C)(C)C)nc(SC)n1	x	x	4	x
CCCCn1c(C)c(C(=O)OCC)c2c(CN3CCCC3)c(O)ccc21	x	x	7	x
Cc1ccc(Cn2cc(C=O)c(-c3ccc(F)cc3)n2)cc1	x	x	57*	x
CCC1CCCCN1CC(=O)c1ccc(OC(F)F)cc1 (stereo not drawn)	0	0	25	0
